40 compounds from PubChem BioAssay (EPA / NIEHS) can be followed below.

Broadly, the AC50 is the concentration giving half of the maximal activity seen.

SMILES strings stand for the structures. Activity calls are given as the source filed them. How the source made its calls: active means hit-call score of the fitted dose curve at least 0.9, where 1 is the maximum; inactive means score below 0.9.

The assay can be described thus: APR_HepG2_MitoticArrest_24hr: Apredica 24-hour HepG2 Assay for Mitotic Arrest (AID 2282910). The note with it: high-content imaging, actives raise or lower the signal. On the procedure:
APR_HepG2_24hr is a cell-based, multiplexed-readout assay that uses HepG2, a human liver cell line, with measurements taken at 24 hours after chemical dosing in a 384-well plate.APR_HepG2_MitoticArrest_24hr is one of 10 assay component(s) measured or calculated from the APR_HepG2_24hr assay. It is designed to make measurements of cell phenotype, a form of morphology reporter, as detected with fluorescence intensity signals by HCS Fluorescent Imaging technology.Data from the assay component APR_HepG2_MitoticArrest_24hr was analyzed into 1 assay endpoint. This assay endpoint, APR_HepG2_MitoticArrest_24hr, was analyzed with bidirectional fitting relative to DMSO as the negative control and baseline of activity. Using a type of morphology reporter, measures of protein for gain or loss-of-signal activity can be used to understand the signaling at the pathway-level as they relate to the gene . Furthermore, this assay endpoint can be referred to as a primary readout, because this assay has produced multiple assay endpoints where this one serves a signaling function. To generalize the intended target to other relatable targets, this assay endpoint is annotated to the cell cycle intended target family, where the subfamily is arrest.
Cells were treated with dimethyl sulfoxide (DMSO) as a solvent control at a final concentration of 0.5% v/v or with compounds in DMSO with a resulting final DMSO concentration of 0.5% v/v. Compound treatment was done at concentrations of 0.39, 0.78, 1.56, 3.12, 6.24, 12.5, 25, 50, 100, and 200 uM in duplicate on each plate. Cells were treated with compounds for 1, 24, or 72 hr. Carbonyl […] m-chloro-phenylhydrazone (CCCP) and taxol were used as positive controls for mitochondrial function and cytoskeletal stability, respectively; DMSO served as the negative control for this experiment. Cells were fixed by the direct addition of 50 uL formaldehyde in Hank's Balanced Salt Solution (HBSS) to a final concentration of 3.7%. After incubation in the fixation medium for 30 min at room temperature (293-298 K), cells were rinsed twice with HBSS and treated with cell permeabilization buffer (16 uL of 0.5% Triton X-100) for 10 min at room temperature (293-298 K) before labeling. For mitochondrial membrane potential and mitochondrial measurements, pre-fixed cells were incubated with 50 uL of MitoTracker Red CMXRos (Invitrogen) at a concentration of 250 nM for 30 min before fixation. In the remaining cases, post-fixed cells were labeled by incubation with a multiplexed mixture of primary antibodies in HBSS for 60 min at room temperature (293-298 K) to detect immunoreactivity of c-Jun (1:500), phospho-histone H3 (1:100), phospho-histone H2A.x (1:200), p53 (1:400), alpha-tubulin (1:200) and Hoechst 33342 (2 ug/mL). Cells were labeled for multiplexed imaging on two separate plates: a) Hoechst 33342, MitoTracker Red, phospho-histone H3, and alpha-tubulin, and b) Hoechst 33342, phospho-histone H2A.x, and c-Jun. A final rinse with HBSS (50 uL) was performed before analysis. The primary and secondary antibodies for the proteins were phospho-histone H3 (rabbit anti-phospho-histone H3 and FITC-donkey anti-rabbit IgG), phospho-histone H2A.x (mouse anti-phospho-histone H2A.x and FITC-donkey anti-mouse IgG), c-Jun (rabbit anti-phospho-c-Jun and Cy3-donkey anti-rabbit IgG), p53 (sheep anti-p53 and Cy5-donkey anti-sheep IgG), alpha-tubulin (mouse anti-alpha-tubulin and Cy5-donkey anti-mouse IgG). These antibodies are available as the CellCiphr HepG2 assay kit (Millipore).Digital images of each well were captured using a Cellomics ArrayScan VTI (Thermo Scientific Cellomics) (0.8 NA objective, 0.63x optical coupler, and XF-93 filter set) at 20x magnification. The images were acquired using the autofocus feature of the ArrayScan instrument, which entails the following steps. First, the camera focuses on channel 1 (Hoechst 33342), where nuclei are identified. Second, a Z offset of 1 um is used for capturing mitochondria (MitoTracker Red). […]
Regarding `CN(C)c1nc(=O)n(C2CCCCC2)c(=O)n1C`, the call was inactive. `Oc1ccc(Cl)cc1Cl`: the outcome was inactive. Take `CCSC(=O)N(CC)C1CCCCC1`: the result was inactive. On to `C=CC(=O)NCNC(=O)C=C`, for which the compound was classed as inactive. Still for that read-out and setting: as for `C1CC2OC2CC1C1CO1` (stereo not given), the entry is “inactive”. As for `ClC1=C(Cl)[C@]2(Cl)[C@@H]3[C@@H](Cl)[C@H]4O[C@H]4[C@@H]3C1(Cl)C2(Cl)Cl`, the concentration at half-maximal activity (AC50) was 66.5 µM (active). In the case of `NS(=O)(=O)C(F)(F)C(F)(F)C(F)(F)C(F)(F)C(F)(F)C(F)(F)C(F)(F)C(F)(F)F`, the compound was classed as inactive. Regarding `CN(C)CCO`, the compound was called inactive. As for `CC(c1ccc(O)cc1)(c1ccc(O)cc1)c1ccc(O)cc1`, the AC50 was 107 µM (active).

On to `c1cc2ccc3cccc4ccc(c1)c2c34`, for which the outcome was inactive.

In the case of `COS(=O)(=O)OC`, the result was inactive. In the case of `ClC1=C(Cl)[C@]2(Cl)[C@@H]3[C@@H]4C[C@@H]([C@H]5O[C@@H]45)[C@@H]3[C@@]1(Cl)C2(Cl)Cl`, the call was inactive. With `CCC(C)(c1ccc(O)cc1)c1ccc(O)cc1`, the AC50 was 106 µM (active). With `CCC(=O)O[C@H]1CC[C@H]2[C@@H]3CCC4=CC(=O)CC[C@]4(C)[C@H]3CC[C@]12C`, the AC50 was 116 µM (active). For `Oc1ccc(C(c2ccc(O)cc2)(C(F)(F)F)C(F)(F)F)cc1`, the call was inactive. Take `CCOCCOC(C)=O`: the outcome was inactive. In the case of `O=C(O)C(F)(F)C(F)(F)C(F)(F)C(F)(F)C(F)(F)F`, the compound was called inactive. Turning to `c1ccc(-c2ccccc2)cc1`, the result was inactive. As to `CCCCCCOC(=O)c1ccccc1C(=O)OCCCCCC`, the compound was classed as inactive. Still for that read-out and setting: the result for `Clc1ccc(Cl)cc1` reads “inactive”. On the same count and under the same terms, as for `CC(C)(O)C(=O)Nc1ccc([N+](=O)[O-])c(C(F)(F)F)c1`, the entry is “inactive”. Take `Cc1ccccc1CO[C@@H]1C[C@@]2(C(C)C)CC[C@]1(C)O2`: the compound was classed as inactive.

Turning to `CCOC(=O)C(O)(c1ccc(Cl)cc1)c1ccc(Cl)cc1`, the AC50 is 70.5 µM (active). Regarding `Cc1ccccc1[N+](=O)[O-]`, the compound was classed as inactive. With `O=C(NC(=O)c1cc(F)c(F)cc1Cl)Nc1cc(F)ccc1N1CCC(C(=O)O)CC1`, the compound was called inactive. `Cc1cccc([N+](=O)[O-])c1`: the outcome was inactive.

For the compound `Cc1cc(-c2ccc(N)c(C)c2)ccc1N`, the result was inactive. The same measure, in the same setting: the result for `CCC(C)c1cc([N+](=O)[O-])cc([N+](=O)[O-])c1O` (stereo not given) reads “inactive”; that for `ClC1=C(Cl)[C@]2(Cl)[C@@H]3[C@H]4C[C@H]([C@@H]5O[C@H]45)[C@@H]3[C@@]1(Cl)C2(Cl)Cl`, “inactive”. As for `CCCN(CCC)N=O`, the call was inactive. As to `O=C(O)C(F)(F)C(F)(F)C(F)(F)C(F)(F)C(F)(F)C(F)(F)C(F)(F)C(F)(F)F`, the AC50 is 139 µM (active). Turning to `Cc1ccc(O)c(C)c1`, the result was inactive.

Turning to `C=CC(N)=O`, the result was inactive. `Cc1cc2c3c(c1)C(c1ccccc1)=N[C@@H](NC(=O)c1ccncc1)C(=O)N3CC2`: the compound was called inactive. Take `Clc1ccc(C(c2ccccc2Cl)C(Cl)(Cl)Cl)cc1` (stereo not given): the AC50 is 69.4 µM (active).

As for `CC(C)(c1ccccc1)c1ccc(O)cc1`, the compound was called inactive. In the case of `Clc1ccc(C(Cl)(Cl)Cl)cc1`, the call was inactive.

`Cc1ccccc1O`: the compound was classed as inactive.

For `Cc1cc(O)ccc1Cl`, the compound was called inactive.

For `CCC(C)(CC)c1cc(NC(=O)c2c(OC)cccc2OC)on1`, the outcome was inactive.
